A1 inh = inhibitors of the anti-apoptotic protein A1, read as caspase activation. caspase activation, % (test concentration not listed). MEF A1-2A-BIM cells, Caspase-Glo 3/7 luminescence, 3 h; percent of clofoctol response, vehicle zero. 0.066% of 330,000 active;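 active = over half of replicate activation scores above 10%, or exactly half above 10 with the replicate mean above 10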
ALR H2O2 inh = inhibitors of human sulfhydryl oxidase ALR. P55789. purified ALR, DTT oxidation, H2O2 HRP-luminol luminescence. inhibition, % (concentration not given with the values). 3.8% of 290,000 active;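 active = mean replicate inhibition above about 79%, with every replicate also reaching it, limit read from the data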
Target sequence (P55789 whole entry, looked up): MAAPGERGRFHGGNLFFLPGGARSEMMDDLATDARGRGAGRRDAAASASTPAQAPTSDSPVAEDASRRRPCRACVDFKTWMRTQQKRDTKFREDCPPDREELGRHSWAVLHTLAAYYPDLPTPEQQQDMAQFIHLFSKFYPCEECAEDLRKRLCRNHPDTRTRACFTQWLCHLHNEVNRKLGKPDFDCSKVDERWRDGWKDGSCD
Efflux pump mplx = antifungal efflux pump inhibition, Nile Red retention; 0.44% of 330,000 active; AID 485275; inhibition, % at 10 µM; S. cerevisiae Candida pump triplex;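 active = plate passing quality check with inhibition over a set limit, or well fluorescence over plate mean plus 4 SD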;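 note: Nile Red retained in pooled yeast measured as flow cytometry median fluorescence; 0% = buffer negative control and 100% = Enniatin B positive control; higher means more Nile Red kept so more efflux inhibition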
VLA-4 inh = inhibition in a human VLA-4 binding assay; P13612; VLA-4 expressing cells, ligand binding flow cytometry; inhibition, % (about 7 µM as worked out from the volumes in the protocol); 0.2% of 330,000 active; AID 2557; in the data active = inhibition above about 50%
AHR act = human AHR activation; AHR-responsive luciferase reporter cells, luminescence; activation, % at 5 µM; 2.5% of 320,000 active; AID 2796; in the data active = activation above about 47%;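 note: 0% = vehicle wells and 100% = reference agonist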
SUMO Mot1 rescue = blocks SUMOylation pathway, rescuing yeast Mot1-301 growth; growth rescue, % at 18.8 µM; 1% of 320,000 active; S. cerevisiae Mot1-301 growth rescue, ATP luminescence, 38.5C; percent above DMSO median, 100 means doubled; AID 2716;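 active = every valid replicate shows activation above 250% relative to neutral control wells; inactive = the rest, any valid replicate at or below 250%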;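 note: OY570 slx delta 5 strain wells were the positive control but not used for scaling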
VLA-4 allo CP = confirmation of allosteric modulators of human VLA-4 integrin | shares compounds with VLA-4 inh | inhibition, % at 6.7 µM | U937 cells, HUTS-21 LIBS mAb binding, flow cytometry; LDV ligand present at threefold Kd | 2% of 1,300 active; in the data active = inhibition above about 40%;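 note: 0% = ligand without compound and 100% = no ligand background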
* = called active by the depositor; · = not tested or not shown; ! = repeats disagree. An excerpt weighted towards active compounds, which were near 7.2% of everything screened.

SMILES | A1 inh | ALR H2O2 inh | Efflux pump mplx | VLA-4 inh | AHR act | SUMO Mot1 rescue | VLA-4 allo CP
O=C1Cc2cc(S(=O)(=O)NCc3ccc(F)cc3)ccc2N1 | -1.0 | -4.1 | -0.2 | -1.6 | 0.4 | 0.6 | 0.0
CCCCn1c(SCC(=O)Nc2ccc3c(c2)CCC3)nc2ccccc2c1=O | 0.4 | -2.8 | 0.0 | 44.5 | 7.2 | -2.8 | -2.8
CNC(=O)C(=O)Nc1c(C)cc(C)cc1C | -0.4 | -8.8 | 0.5 | 43.1 | 8.2 | 0.3 | -3.6
O=[N+]([O-])c1cn(Cc2ccccc2)cn1 | 0.8 | -5.9 | 0.3 | -2.9 | 0.5 | 0.3 | ·
COc1ccc(C(C#N)c2ccc(=O)[nH]n2)cc1 (stereo not given) | 1.1 | 8.9 | 0.2 | 55.4* | 16.2 | 151.1 | -8.6
COc1cc2c(cc1NC(=O)c1ccc(C(C)(C)C)cc1)CCCC2 | -0.1 | -1.2 | -0.1 | 81.9* | 13.6 | 3.5 | 14.6
C=CCNC(=O)/C(=C\c1ccc(Br)cc1)NC(=O)c1ccccc1OC | 0.0 | · | 0.1 | -5.3 | 8.1 | -4.8 | ·
CN(CC(=O)Nc1ccccc1C(F)(F)F)C(=O)Cn1c(=O)oc2ccccc21 | -0.3 | -5.4 | 0.0 | 5.8 | 1.4 | 299.4 | 0.6
C[C@H](NC(=O)c1ccc(C(C)(C)C)cc1)C(=O)N1CCOCC1 | -0.9 | 2.8 | 0.3 | 7.8 | 2.2 | -13.0 | ·
CCOc1ccccc1-c1nc2c(C(C)(C)C)nn(C)c2c(=O)[nH]1 | -0.7 | -4.9 | 0.0 | -11.2 | 0.4 | · | ·
O=C1C=C(c2ccc3c(c2)OCCO3)C[C@@H](c2ccc(F)cc2)C1 | -0.3 | -0.6 | -0.3 | -11.4 | 0.9 | -12.9 | ·
COC(=O)c1ccc(CNC(=O)c2ccc3c(c2)OCCO3)cc1 | -0.7 | · | 0.1 | -0.8 | 0.4 | 24.1 | ·
CN(C(=O)COC(=O)c1ccccc1OCc1ccc(Cl)cc1)c1c(N)n(Cc2ccccc2)c(=O)[nH]c1=O | 0.3 | -26.5 | 0.0 | -0.4 | 0.7 | 171.8 | ·
CCc1ccccc1N(C(=O)c1snc(C(N)=O)c1N)C(C(=O)NCC1CCCO1)c1c[nH]c2ccccc12 (stereo not given) | 0.0 | 0.5 | 0.1 | 1.6 | 41.3 | 191.9 | ·
C/C(=N\NC(=O)c1ccncc1)C12CC3CC(CC(C3)C1)C2 | 0.1 | 18.3 | 0.9 | -7.3 | 21.6 | -14.2 | ·
CCOc1cc(/C=C2\C(=N)N3N=C(S(C)(=O)=O)SC3=NC2=O)ccc1OCCOc1cccc(OC)c1 | 0.6 | · | -0.2 | 42.8 | 3.8 | 155.6 | -13.4
COC(=O)c1ccccc1NC(=O)C1CCN(C(=O)c2cc(OC)cc(OC)c2)CC1 | 1.1 | -7.8 | 0.1 | 4.7 | 2.9 | 32.1 | -4.9
CCc1ccc(C2C3=C(CC(C)(C)CC3=O)Nc3c2c(=O)[nH]c2nc(C)nn32)cc1 (stereo not given) | 6.1* | 31.8 | 0.0 | 57.0* | -0.4 | -6.9 | 6.4
CCOC(=O)NC(NC(=O)OCC)C(=O)c1ccc(F)cc1 | 1.0 | 39.2 | 0.0 | 3.3 | -4.8 | -5.3 | ·
CCOC(=O)C(C(=O)OCC)C(C[N+](=O)[O-])c1ccccc1 (stereo not given) | 1.2 | -4.3 | -0.5 | -10.6 | -1.8 | -0.8 | ·
COc1ccc(/C=C/C(=O)Nc2ccccc2C(=O)NCC(c2ccc(OC)cc2)N(C)C)cc1 (stereo not given) | -2.3 | -0.5 | 0.1 | 53.9* | 7.0 | -15.5 | 0.7
CC1CCN(C(=O)CSc2nnc(Cc3cc(=O)[nH]c(=O)[nH]3)n2-c2ccc(Cl)cc2)CC1 | 1.2 | -0.4 | 0.2 | -59.4 | 0.9 | 50.9 | 10.9
CCOc1ccc(CN(CCO)CCO)cc1[N+](=O)[O-] | -0.1 | -10.1 | 0.0 | 90.3* | -1.6 | -15.9 | 2.0
CC(C)c1cccc(C(C)C)c1NC(=O)c1ccc(OCC(=O)NCc2ccccc2)cc1 | 0.8 | 1.2 | 0.0 | 9.3 | -0.4 | 2.1 | ·
CCC1CCCCN1CCCNC(=O)Cn1nc(-c2ccc(C)cc2)ccc1=O (stereo not given) | -0.3 | 0.3 | 0.0 | -1.0 | -0.1 | -7.2 | ·
SMILES | A1 inh | ALR H2O2 inh | Efflux pump mplx | VLA-4 inh | AHR act | SUMO Mot1 rescue | VLA-4 allo CP
O=C(COC(=O)CSc1ccc(F)cc1)NNC(=O)c1ccc([N+](=O)[O-])cc1 | -0.1 | -9.2 | 0.1 | 11.8 | 2.1 | 4.0 | ·
COc1ccc(N2Cc3cccc(C(=O)N4CCN(C(=O)c5ccco5)CC4)c3C2=O)cc1 | 0.7 | -16.8 | 0.0 | 8.0 | -0.1 | -2.4 | ·
COc1cc(C(=O)N2CCC(C(=O)Nc3cccc(C(C)=O)c3)CC2)cc(OC)c1OC | -0.9 | · | 0.0 | 93.6* | 1.2 | -11.9 | 6.3
C/C(Cn1nc([N+](=O)[O-])cc1C)=N\NC(=O)COc1c(Cl)cc(Cl)cc1Cl | -0.1 | 3.9 | -0.1 | 0.7 | 1.0 | -6.2 | ·
O=C(COc1ccccc1)NC1CCCN(Cc2ccccc2F)C1 (stereo not given) | -0.3 | -18.7 | 0.2 | 21.0 | 2.8 | 83.2 | ·
NS(=O)(=O)c1cc(C(=O)OCC(=O)Nc2ccc(Cl)cc2[N+](=O)[O-])ccc1Cl | -1.2 | -2.5 | 0.0 | 52.2* | 3.1 | 13.2 | 7.2
Cc1ccc(OCC(=O)N/N=C/c2cccnc2)cc1 | -0.5 | -6.3 | 0.3 | 1.3 | 8.8 | -3.8 | ·
COc1ccccc1Nc1nc2ccc(C)cc2cc1C#N | 0.5 | 1.5 | -0.3 | 107.8* | 8.7 | 5.9 | -0.2
CCC(C)C(NC(=O)c1ccc(Cl)cc1)C(=O)O (stereo not given) | 0.5 | -2.2 | 0.1 | 93.2* | 0.5 | 3.6 | 3.3
COc1ccc(NC(=O)C2CCN(C(=O)c3ccccc3)CC2)c(OC)c1 | 0.4 | -6.1 | 0.0 | 33.2 | 1.0 | 12.1 | 4.4
CCCCS(=O)(=O)Nc1ccc2c(c1)ncn2C1CCCCC1 | 0.0 | -0.6 | 0.1 | 9.7 | 0.6 | 26.4 | ·
Cc1ccc(NC(=O)C2CCN(C(=O)c3ccc(F)cc3)CC2)nc1 | -0.4 | -14.0 | 0.1 | 0.8 | 3.5 | 4.6 | -2.1
COc1ccc([N+](=O)[O-])cc1N(CC(=O)N1CCCCC1)S(C)(=O)=O | 0.1 | 7.6 | -0.1 | -5.6 | -1.6 | -6.1 | ·
OC1C(O)C(O)C(O)C(O)C1O (stereo not given) | -3.2 | 1.2 | -0.1 | 51.4*! | -2.8 | -1.8 | 3.3
COc1ccc(NCC(O)Cn2c(C)c(C)c3ccccc32)cc1 (stereo not given) | 0.2 | · | 0.0 | -2.2 | 0.9 | 105.1 | ·
Fc1ccc(-[n+]2nc(Nc3ccccc3)sc2-c2c3ccccc3cc3ccccc23)cc1 | 0.1 | -4.7 | 0.0 | 3.6 | 20.3 | -5.5 | ·
C=CCN(CC=C)C(=S)NC(=O)c1ccc(OC)cc1 | 0.1 | · | 0.1 | 52.5* | 51.1* | 318.1 | 3.1
CC(=O)c1ccc(Nc2nc(-c3cccnc3)cs2)cc1 | -0.6 | -5.9 | -0.1 | 4.2 | · | 0.6 | ·
O=C(COC(=O)CNC(=O)c1cccs1)Nc1ccc(C(F)(F)F)cc1[N+](=O)[O-] | 0.1 | -161.9 | 0.0 | 6.8 | 2.7 | 79.7 | ·
COc1ccc(N2CC(C(=O)Nc3nnc(SCC(=O)NCC4CCCO4)s3)CC2=O)cc1 (stereo not given) | -1.1 | 17.6 | 0.5 | 4.4 | 3.2 | -12.1 | ·
Nc1nc2ccc([N+](=O)[O-])cc2[nH]1 | -0.8 | 0.1 | -0.1 | -2.5 | 4.2 | 8.8 | ·
O=S(=O)(Nc1ncccn1)c1cc(Cl)ccc1Cl | 0.2 | -5.3 | 0.1 | -1.1 | -2.4 | 0.9 | -6.7

Compound activity (PubChem BioAssay)
